Measured values published in PubChem BioAssay (EPA / NIEHS).
Calls of active or inactive are those of the source. The calls were made as follows: active = hit-call score of the fitted dose curve at least 0.9, where 1 is the maximum; inactive = score below 0.9.

read-out: Cytochrome P450 (CYP24A1_1), CYP24A1 (gene 1591); test: LTEA_HepaRG_CYP24A1_1: Life Technologies and Expression Analysis (LTEA) Assay for Cytochrome P450 (CYP24A1_1) using HepaRG (AID 2283671); conditions: mRNA level, 48 h; actives raise or lower the signal
Description: LTEA_HepaRG is a cell based, multiplexed-readout assay that uses HepaRG, a human liver cell line, with measurements taken at 48 hours after chemical dosing on a 96-well plate.LTEA_HepaRG_CYP24A1_1 is one of 102 assay component(s) measured in the LTEA HepaRG cell culture assay. It is a marker of NR mediated metabolism.Data from the assay component LTEA_HepaRG_CYP24A1_1 was analyzed into 1 endpoint. This assay endpoint, LTEA_HepaRG_CYP24A1_1, was analyzed with bidirectional fitting relative to DMSO as the negative control and baseline of activity. Using a type of inducible reporter, measures of mRNA induction for gain or loss-of-signal activity can be used to understand regulation of transcription factor activity. To generalize the intended target to other relatable targets, this assay endpoint is annotated to the cyp intended target family, where the subfamily is xenobiotic metabolism.
A total of 1060 chemcials from the ToxCast library were tested in eight-point concentration-response experiments. Cell culture and cytotoxicity assays were conducted at Thermo Fisher Scientific's Custom Services facility (Madison, WI). A single lot of human HepaRG cells (Thermo Fisher Scientific, Frederick, MD) was used for the cell culture experiments. 96-well format collagen type I coated plates of human HepaRG cells were prepared using established methods. Briefly, cryopreserved HepaRG cells were thawed, plated at a density of approximately 100,000 cells/well in HepaRG Thaw, Plate, and General Purpose media (HPRG770, Thermo Fisher Scientific), and incubated for 48 hours. 0.5% DMSO was selected as vehicle control to balance the requisite need of DMSO in HepaRG cultures to maintain differentiation (for example, baseline metabolism, proportions of hepatocytes vs. cholangiocytes), while enabling further hepatic receptor pathway activation (for example, PXR and CAR) in response to chemical exposure. 48 hours after plating, the culture medium was replaced with HepaRG Serum-Free Incudtion Media. Cells were exposed to each test chemical in duplicate and maintained in CO2 incubators for another 48 hours. Chemical plates were thawed to room temperature and 200x concentrations of treatment groups were prepared. 8-point conentration-reponse curves were made with the highest exposure at 100 uM, followed by half-log dilutions, all in 0.5% DMSO. Each test plate contained variouse controls, induction positive controls (1mM phenobarbital), cytotoxicity positive controls ([…] aflatoxin B1), vehicle controls (0.5% DMSO), and total lysis controls (0.5% DMSO). Cell morphology images were taken using an Essen IncuCyte FLR automated microscope, with six 96-well plates imaged in about 24 minutes. Images were captured and exported and JPEG files. Spent culture media was transfered to black-well plates for the LDH assay, and remaining media was sorted at -80 C for later use. Cells were treated with RLT buffer and frozen until shipped for gene expression analysis. Total RNA was isolated from the cell suspension in 75 uL of Buffer RLT (Qiagen, Germantown, MD 20874) by Quintiles/Expression Analysis (Durham, NC) using a custom isolation procedure. Total RNA from each plate well was transferred to a preamplification plate. Fluidigm's 96.96 Dynamic ArrayTM (Fluidigm, Amsterdam, the Netherlands) technology was used for gene expression analyses by quantitative reverse transcription polymerase chain reaction (qRT-PCR, performed by Quintiles/Expression Analysis, Durham, NC)89. Standard TaqManTM Assays (Applied Biosystems/ThermoFisher Scientific, Foster City, CA) were used to assess the expression of 93 genes selected based on their selectivity and sensitivity to important hepatic receptors known to be modulated by environmental chemicals; importance in human hepatocyte functionality; and hepatotoxicity. […]

| SMILES | outcome |
| --- | --- |
| CCOP(=S)(OCC)Oc1ccc2c(C)c(Cl)c(=O)oc2c1 | inactive |
| CC(COc1ccc(Oc2ccccc2)cc1)Oc1ccccn1 (stereo not given) | inactive |
| CCCCN(CC)c1c([N+](=O)[O-])cc(C(F)(F)F)cc1[N+](=O)[O-] | inactive |
| CNC(=O)Oc1cccc2c1OC(C)(C)O2 | inactive |
| CCc1cccc(CC)c1N(COC)C(=O)CCl | inactive |
| CC1(C(=O)Nc2ccc(O)c(Cl)c2Cl)CCCCC1 | inactive |
| CC[C@H](C)[C@H]1O[C@]2(C=C[C@@H]1C)C[C@@H]1C[C@@H](C/C=C(\C)[C@@H](O[C@H]3C[C@H](OC)[C@@H](O[C@H]4C[C@H](OC)[C@@H](NC)[C@H](C)O4)[C@H](C)O3)[C@@H](C)/C=C/C=C3\CO[C@@H]4[C@H](O)C(C)=C[C@@H](C(=O)O1)[C@]34O)O2 | inactive |
| CSc1nc(NC(C)C)nc(NC(C)C)n1 | inactive |
| CCOC(=O)CC(SP(=O)(OC)OC)C(=O)OCC (stereo not given) | inactive |
| CCOP(=S)(Oc1cnc(C(C)(C)C)nc1)OC(C)C (stereo not given) | inactive |
